PMC5540273 (PLoS ONE, 2017)
Several values for one entry are separate records, joined by “and”; a condition that tells them apart may be missing. Identical values can stand only once. Like-named read-outs stand apart in the source and are kept apart here.

Tests used:
[1] = system: MKK7; conditions: concentration: 1 μM, replicates: in singlicate; n = 1
[2] = system: MKNK1; conditions: concentration: 1 μM, replicates: in singlicate, n = 1
[3] = system: MKNK2; conditions: concentration: 1 μM, replicates: in singlicate, n = 1
[4] = system: T1, MLCK; conditions: concentration: 1 μM, replicates: in singlicate, n = 1
T1 construct: gene MYLK3

[5] = system: T2, MLK1; conditions: concentration: 1 μM, replicates: in singlicate, n = 1
T2 construct: gene MAP3K9

[6] = system: MLK2; conditions: concentration: 1 μM, replicates: in singlicate, n = 1
[7] = system: MLK3; conditions: concentration: 1 μM, replicates: in singlicate, n = 1
[8] = system: MRCKA; conditions: concentration: 1 μM, replicates: in singlicate, n = 1
[9] = system: T3, MRCKB; conditions: concentration: 1 μM, replicates: in singlicate, n = 1
T3 construct: gene CDC42BPB

[10] = system: MST1R; conditions: concentration: 1 μM, replicates: in singlicate, n = 1
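Further: KINOMEscan kinase panel screen.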

Row | Compound | %Inh [1] | %Inh [2] | %Inh [3] | %Inh [4] | %Inh [5] | %Inh [6] | %Inh [7] | %Inh [8] | %Inh [9] | %Inh [10] | %Inh ([2]; 1 µM) | %Inh ([3]; 1 µM) | %Inh ([4]; 1 µM) | %Inh ([5]; 1 µM) | %Inh ([6]; 1 µM) | %Inh ([7]; 1 µM) | %Inh ([8]; 1 µM) | %Inh ([9]; 1 µM) | %Inh ([10]; 1 µM)
1 | COc1ccc(S(=O)(=O)NC2CCN(c3cc(C)nc(Nc4cccc(C#N)c4)n3)CC2)cc1.O=C(O)C(F)(F)F [GSK1653539] | 0% | 0% | 20% | 0% | 0% | 0% | 27% | 0% | 0% | 48% |  |  |  |  |  |  |  |  | 
2 | NCCNS(=O)(=O)c1ccc(-c2ccnc3[nH]ccc23)cc1 [GSK977617] | 0% |  |  |  |  |  |  |  |  |  | 35% and 28% | 97% and 94.8% | 88% and 77% | 21% and 2% | 21% and 18% | 22% and 0% | 44% and 0% | 80% and 62% | 21% and 16%
3 | O=C1Cc2cc(Nc3nc(NCc4cccc(S(=O)(=O)C(F)(F)F)c4)ncc3C(F)(F)F)ccc2N1 | 0% | 0% | 0% | 10% | 0% | 32% | 3% | 5% | 10% | 0% |  |  |  |  |  |  |  |  | 
4 | CCc1nc(-c2cccc(C)c2)c(-c2ccnc(NCc3ccccc3)c2)s1 | 0% | 1% | 0% | 0% | 0% | 0% | 0% | 0% | 0% | 8% |  |  |  |  |  |  |  |  | 
5 | NS(=O)(=O)CCc1cccc(Nc2nccc(-c3c(-c4cccc(NC(=O)c5c(F)cccc5F)c4)nn4ccccc34)n2)c1 [GSK336735] | 100% | 0% | 0% | 20% | 0% | 3% | 43% | 92.2% | 96.2% | 62% |  |  |  |  |  |  |  |  | 
6 | Nc1nc(-c2ccc3c(N)n[nH]c3c2)cc(N2CCCC2)n1 [GSK2227430] | 0% | 4% | 12% | 0% | 0% | 6% | 0% | 6% | 0% | 1% |  |  |  |  |  |  |  |  | 
7 | NCC(NC(=O)c1cc(-c2cn[nH]c2)c(-c2ccnc3[nH]ccc23)s1)c1ccccc1.O=C(O)C(F)(F)F.O=C(O)C(F)(F)F (stereo not drawn) [GSK1325775] | 0% | 63% | 94.2% | 96.3% | 0% | 0% | 0% | 80% | 98.6% | 5% |  |  |  |  |  |  |  |  | 
8 | Nc1nccc(-c2c(-c3ccc(F)cc3)ncn2C2CCN(CC(F)(F)F)CC2)n1 [SB-236560] | 30% | 34% | 35% | 0% | 0% | 0% | 2% | 0% | 14% | 17% |  |  |  |  |  |  |  |  | 
9 | CN1c2ccc(NCc3ccc(F)cc3)cc2-c2c(cnn2C)S1(=O)=O | 0% | 0% | 0% | 0% | 15% | 22% | 0% | 0% | 0% | 0% |  |  |  |  |  |  |  |  | 
10 | CSc1ccc(-c2cc3ncnc(SCC(=O)O)c3s2)cc1 | 0% | 0% | 0% | 3% | 0% | 24% | 0% | 8% | 34% | 36% |  |  |  |  |  |  |  |  | 
11 | Fc1ccc(-c2ncn(CCCN3CCOCC3)c2-c2ccccn2)cc1 [SB-211742] | 0% | 0% | 0% | 0% | 0% | 27% | 0% | 0% | 0% | 0% |  |  |  |  |  |  |  |  | 
12 | Cn1cc(-c2ccc3c(c2)CCN3C(=O)Cc2ccccc2Cl)c2c(N)ncnc21 [GSK2608885] | 0% | 7% | 0% | 22% | 32% | 0% | 45% | 84% | 92.2% | 100% |  |  |  |  |  |  |  |  | 
13 | CN1c2ccc(CNc3ccc(F)cc3)cc2-c2c(cnn2C)S1(=O)=O | 0% | 15% | 0% | 3% | 0% | 24% | 0% | 0% | 0% | 0% |  |  |  |  |  |  |  |  | 
14 | N#Cc1ccc(-c2cc(-c3c[nH]nc3-c3ccccn3)ccn2)cc1 [GW693028] | 0% | 7% | 14% | 0% | 0% | 6% | 0% | 0% | 0% | 26% |  |  |  |  |  |  |  |  | 
15 | c1ccc(-c2n[nH]cc2-c2ccnc3ccccc23)nc1 [GW271431] | 0% | 6% | 7% | 10% | 0% | 0% | 22% | 28% | 13% | 32% |  |  |  |  |  |  |  |  | 
16 | CC(C)Oc1ccc2c(-c3ccnc(Nc4ccc(N5CCN(C)CC5)cc4)n3)cnn2n1 [GW696155] | 0% | 37% | 84% | 42% | 0% | 0% | 0% | 35% | 0% | 0% |  |  |  |  |  |  |  |  | 
17 | Cc1ccc(NC(=O)c2ccnc(N3CCN(C)CC3)c2)cc1-c1ccc(C(=O)NCC2CC2)cc1 [GW775604] | 0% | 2% | 0% | 16% | 0% | 21% | 0% | 0% | 0% | 0% |  |  |  |  |  |  |  |  | 
18 | O=C(c1ccc(-c2cc(-c3c[nH]nc3-c3ccccn3)ccn2)cc1)N1CCOCC1 [GW812171] | 24% | 0% | 0% | 0% | 0% | 34% | 0% | 1% | 12% | 0% |  |  |  |  |  |  |  |  | 
19 | C[C@@H](Oc1cc(-n2cnc3ccc(NC(=O)NC(C)(C)C)cc32)sc1C(N)=O)c1ccccc1Cl [GSK346294] | 0% | 0% | 0% | 0% | 0% | 27% | 37% | 12% | 5% | 29% |  |  |  |  |  |  |  |  | 
20 | Cc1nnc(-c2ccc3occ(-c4ccc(C(C)O)cc4)c3c2)o1 (stereo not drawn) | 0% | 16% | 0% | 14% | 6% | 14% | 0% | 10% | 0% | 15% |  |  |  |  |  |  |  |  | 
21 | O=C(NCCCN1CCOCC1)c1cccc(Nc2nccc(Nc3ccc(Oc4ccccc4)cc3)n2)c1 [GW663929] | 0% | 0% | 29% | 0% | 0% | 0% | 18% | 4% | 0% | 37% |  |  |  |  |  |  |  |  | 
22 | CCCCCc1nc2c(N)ncnc2n1CCCCC [SKF-97255] | 0% | 6% | 0% | 0% | 0% | 50% | 0% | 0% | 0% | 0% |  |  |  |  |  |  |  |  | 
23 | COc1ccc(Nc2ncc(C#N)c(Nc3ccccc3C(N)=O)n2)cc1N1CCN(C)CC1.Cl [GSK1558669] | 0% | 30% | 98.2% | 99.7% | 98.7% | 100% | 100% | 44% | 87% | 86% |  |  |  |  |  |  |  |  | 
24 | [2H]C([2H])(c1cccc(C(F)(F)F)c1C)n1ccn2c(=O)nc(N3CCOCC3)cc12 [GSK2336394] | 14% | 3% | 6% | 3% | 0% | 0% | 21% | 23% | 0% | 33% |  |  |  |  |  |  |  |  | 
25 | CC(=O)Nc1ccc(COc2ccc(Nc3ccnc4cc(-c5ccccn5)ccc34)cc2)cc1.Cl [GW440148] | 0% | 0% | 6% | 5% | 0% | 0% | 0% | 13% | 0% | 56% |  |  |  |  |  |  |  |  | 
26 | COc1ccc(COc2cc(-n3cnc4ccccc43)sc2C(N)=O)cc1 [GSK1024304] | 0% | 13% | 1% | 0% | 0% | 0% | 4% | 0% | 0% | 25% |  |  |  |  |  |  |  |  | 
27 | COc1cc2c(cc1OC[C@@H](O)CO)ncc1c3ccc(C#N)cc3[nH]c21 | 0% | 97.1% | 99.4% | 94.5% | 3% | 0% | 0% | 0% | 0% | 9% |  |  |  |  |  |  |  |  | 
28 | COc1cc(Nc2nccc(N3CCC(NC(=O)c4cccc(NC(C)=O)c4)C3)n2)cc(OC)c1OC (stereo not drawn) [GSK1379754] | 32% | 38% | 98.6% | 1% | 67% | 50% | 53% | 0% | 0% | 20% |  |  |  |  |  |  |  |  | 
29 | CCn1cnc2c(N)ncnc21 [GW345098] | 0% | 0% | 0% | 1% | 6% | 12% | 4% | 0% | 2% | 0% |  |  |  |  |  |  |  |  | 
30 | Cl.Nc1ncnc2occ(-c3ccc(NC(=O)Nc4cc(C(F)(F)F)ccc4F)cc3)c12 [SB-707548] | 22% | 56% | 98% | 44% | 40% | 65% | 65% | 11% | 0% | 28% |  |  |  |  |  |  |  |  | 
